# From the supplement of paper PMC11555231
# Target: PADI4, Q9UM07
# Experiment: log2 enrichment score relative to parent PADI4_3 peptide (binding to PADI4); higher = tighter binding than parent
# Conditions: CaCl2: 10 mM
# Procedure: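 Deep mutational scan of the cyclic peptide PADI4_3 (ClAc-D-Tyr1 initiator, thioether-cyclised to Cys12, C-terminal Gly plus HA tag, mRNA-displayed). Positions 2-11 were each randomised by NNK codons; Met was reprogrammed as N-methyl-alanine (MeA). One round of equilibrium panning against bead-immobilised human PADI4 (100 nM, 10 mM CaCl2, RT). Log2 enrichment (bound/input frequency) relative to the parent sequence (0 = parent), mean of three independent selections.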
# PADI4, Q9UM07, sequence (Q9UM07 whole entry): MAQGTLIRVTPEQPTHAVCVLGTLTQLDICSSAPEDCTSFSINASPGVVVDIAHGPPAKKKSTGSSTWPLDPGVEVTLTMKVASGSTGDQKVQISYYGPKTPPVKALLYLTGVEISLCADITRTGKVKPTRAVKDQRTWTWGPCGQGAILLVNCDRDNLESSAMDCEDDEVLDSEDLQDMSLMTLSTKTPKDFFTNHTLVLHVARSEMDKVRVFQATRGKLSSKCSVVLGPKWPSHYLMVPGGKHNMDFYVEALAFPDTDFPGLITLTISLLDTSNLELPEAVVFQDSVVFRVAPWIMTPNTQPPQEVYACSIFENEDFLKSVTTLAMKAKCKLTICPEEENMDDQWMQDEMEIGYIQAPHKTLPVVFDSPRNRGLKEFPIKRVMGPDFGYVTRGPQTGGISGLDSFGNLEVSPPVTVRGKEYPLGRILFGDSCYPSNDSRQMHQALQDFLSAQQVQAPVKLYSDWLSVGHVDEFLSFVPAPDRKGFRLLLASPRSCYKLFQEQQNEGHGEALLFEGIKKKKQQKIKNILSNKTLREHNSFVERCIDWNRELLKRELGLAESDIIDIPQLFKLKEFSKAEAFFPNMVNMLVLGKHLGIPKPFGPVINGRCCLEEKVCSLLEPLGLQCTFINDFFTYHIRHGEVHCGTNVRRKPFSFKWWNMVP
binder,measurement,value
YRDHHYWHPKYCG [PADI4_3_R7W R7W],log2 enrichment score,1.07
YRDKHYRHPKYCG [PADI4_3_H4K H4K],log2 enrichment score,-2.3
YRDHHYHHPKYCG [PADI4_3_R7H R7H],log2 enrichment score,-1.29
YRDHHYRHPKWCG [PADI4_3_Y11W Y11W],log2 enrichment score,-2.51
YRDHHYRHPKYCG [PADI4_3_H5H H5H],log2 enrichment score,0
YRDHHYRHPKYCG [PADI4_3_R2R R2R],log2 enrichment score,0
YRDFHYRHPKYCG [PADI4_3_H4F H4F],log2 enrichment score,-3.79
YRDHDYRHPKYCG [PADI4_3_H5D H5D],log2 enrichment score,-4.15
YRDHHYRYPKYCG [PADI4_3_H8Y H8Y],log2 enrichment score,-3.56
YRDHHHRHPKYCG [PADI4_3_Y6H Y6H],log2 enrichment score,0.321
YRDHHYDHPKYCG [PADI4_3_R7D R7D],log2 enrichment score,0.031
YRYHHYRHPKYCG [PADI4_3_D3Y D3Y],log2 enrichment score,-3.73
YRDHHYRHPYYCG [PADI4_3_K10Y K10Y],log2 enrichment score,-0.51
YHDHHYRHPKYCG [PADI4_3_R2H R2H],log2 enrichment score,-2.21
YRDHHYRKPKYCG [PADI4_3_H8K H8K],log2 enrichment score,-3.86
YRDHHYRRPKYCG [PADI4_3_H8R H8R],log2 enrichment score,-3.15
YRDHHYRDPKYCG [PADI4_3_H8D H8D],log2 enrichment score,-3.82
YRDHHYRHRKYCG [PADI4_3_P9R P9R],log2 enrichment score,-1.83
YRDHHYRHPDYCG [PADI4_3_K10D K10D],log2 enrichment score,-2.34
YRDHYYRHPKYCG [PADI4_3_H5Y H5Y],log2 enrichment score,-4.14
YRDYHYRHPKYCG [PADI4_3_H4Y H4Y],log2 enrichment score,-3.97
YRRHHYRHPKYCG [PADI4_3_D3R D3R],log2 enrichment score,-2.94
YRDHHDRHPKYCG [PADI4_3_Y6D Y6D],log2 enrichment score,-2.27
YRDHHYRHPKDCG [PADI4_3_Y11D Y11D],log2 enrichment score,-3.74
YRDWHYRHPKYCG [PADI4_3_H4W H4W],log2 enrichment score,-3.44
YRDHHYRWPKYCG [PADI4_3_H8W H8W],log2 enrichment score,-3.81
YRDHHYRHPKKCG [PADI4_3_Y11K Y11K],log2 enrichment score,-4.77
YRDHHKRHPKYCG [PADI4_3_Y6K Y6K],log2 enrichment score,-1.84
YRDHHYRHPRYCG [PADI4_3_K10R K10R],log2 enrichment score,-0.238
YRDHHYRHPHYCG [PADI4_3_K10H K10H],log2 enrichment score,-1
YRDRHYRHPKYCG [PADI4_3_H4R H4R],log2 enrichment score,2.48
YRDHKYRHPKYCG [PADI4_3_H5K H5K],log2 enrichment score,-2.71
YRDHHYKHPKYCG [PADI4_3_R7K R7K],log2 enrichment score,-0.44
YRDHHYRHPKHCG [PADI4_3_Y11H Y11H],log2 enrichment score,-2.81
YWDHHYRHPKYCG [PADI4_3_R2W R2W],log2 enrichment score,-2.67
YRDHHYRHPKRCG [PADI4_3_Y11R Y11R],log2 enrichment score,-3.96
YKDHHYRHPKYCG [PADI4_3_R2K R2K],log2 enrichment score,0.59
YRDHHYRHKKYCG [PADI4_3_P9K P9K],log2 enrichment score,-1.76
YRDHHYRHHKYCG [PADI4_3_P9H P9H],log2 enrichment score,-2.06
YRDHHYRHYKYCG [PADI4_3_P9Y P9Y],log2 enrichment score,-2
YRDHHYRHPKYCG [PADI4_3_Y11Y Y11Y],log2 enrichment score,0
YRDHHYYHPKYCG [PADI4_3_R7Y R7Y],log2 enrichment score,-0.78
YRDHHYRHPKYCG [PADI4_3_R7R R7R],log2 enrichment score,0
YRWHHYRHPKYCG [PADI4_3_D3W D3W],log2 enrichment score,-3.57
YDDHHYRHPKYCG [PADI4_3_R2D R2D],log2 enrichment score,-3.75
YRDHHYRHPKYCG [PADI4_3_K10K K10K],log2 enrichment score,0
YRDHHYRHDKYCG [PADI4_3_P9D P9D],log2 enrichment score,-2.06
YRDHHYRHPWYCG [PADI4_3_K10W K10W],log2 enrichment score,-0.93
YRHHHYRHPKYCG [PADI4_3_D3H D3H],log2 enrichment score,-3.57
YRDHRYRHPKYCG [PADI4_3_H5R H5R],log2 enrichment score,-3.55
YRKHHYRHPKYCG [PADI4_3_D3K D3K],log2 enrichment score,-3.84
YRDHWYRHPKYCG [PADI4_3_H5W H5W],log2 enrichment score,-4.12
YRDHHYRHPKYCG [PADI4_3_H4H H4H],log2 enrichment score,0
YRDHHYRHPKYCG [PADI4_3_H8H H8H],log2 enrichment score,0
YYDHHYRHPKYCG [PADI4_3_R2Y R2Y],log2 enrichment score,-2.62
YRDHHRRHPKYCG [PADI4_3_Y6R Y6R],log2 enrichment score,-0.786
YRDHHYRHWKYCG [PADI4_3_P9W P9W],log2 enrichment score,-2
YRDHHWRHPKYCG [PADI4_3_Y6W Y6W],log2 enrichment score,-2.2
YRDHHYRHPKYCG [PADI4_3_Y6Y Y6Y],log2 enrichment score,0
